Screening results deposited in PubChem by National Center for Advancing Translational Sciences (NCATS).
Compounds with a hit are over-represented: about 4% of the library has one in this group of screens.
D1 antag: blocks dopamine activation of the human D1 receptor; P21728; HEK293 TREx D1 cells, calcium flux, dopamine EC80; stronger effect = lower value; activity change, negative = inhibition, % at 10 µM; 360,000 compounds, 3.2% hits; AID 504652; in the data active = activity change below about -30%
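Using tetracycline-induced force-coupled D1 Hek293 cells and a calcium dye, signals were followed for 180 s after compound, then for 180 s after EC80 dopamine, to detect inhibitors.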
TRHR PAM: allosterically enhances the human TRH receptor. TRHR cells, fluo-8 calcium fluorescence, EC20 TRH enhancement. AID 493056. enhancement, % at 2 µM. 360,000 compounds, 0.66% hits; in the data active = enhancement above about 30%
Target sequence (P34981 whole entry, looked up): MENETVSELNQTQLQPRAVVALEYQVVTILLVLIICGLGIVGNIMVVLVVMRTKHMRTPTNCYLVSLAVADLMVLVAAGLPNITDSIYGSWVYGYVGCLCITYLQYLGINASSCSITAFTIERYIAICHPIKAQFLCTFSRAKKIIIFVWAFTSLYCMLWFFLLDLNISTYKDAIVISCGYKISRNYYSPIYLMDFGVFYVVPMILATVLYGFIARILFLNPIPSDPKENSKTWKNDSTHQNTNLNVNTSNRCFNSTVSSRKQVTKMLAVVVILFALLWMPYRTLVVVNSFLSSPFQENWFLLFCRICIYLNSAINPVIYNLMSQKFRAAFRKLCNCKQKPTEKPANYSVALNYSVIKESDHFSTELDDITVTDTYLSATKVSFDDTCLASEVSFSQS
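TRHR-expressing cells loaded with fluo-8 calcium dye were read kinetically (ex 480/em 530) during compound addition, then stimulated with an EC20 of TRH (10 nM final). Enhancement of the Gq-mediated intracellular calcium response was scored.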
D1 agonist: activates the human D1 dopamine receptor; 360,000 compounds, 1% hits; HEK293 T-REx D1 cells, calcium flux, agonist mode; activation, % at 2 µM
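Inducible HEK293 T-REx D1 cells, force-coupled to calcium signalling, were plated at 4000 cells/well with tetracycline and held overnight at 30 C. After no-wash calcium dye loading, compound-evoked calcium rise over 180 s flagged agonists.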
Glioma ERSR ind: inducers of ER stress response in human glioma cells. U87-MG GRP78 promoter luciferase reporter, 16 h. Potency, µM, most hits filed as activators. 420,000 compounds, 0.02% hits. AID 602332; active = well fitted activation curve with a large enough effect; also: series mostly up to about 76 µM; nearly all actives have a fitted effect of over 35% in size
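Stably transfected U87-MG human glioma cells carrying a GRP78-based luminescent sensor were seeded at 1000 cells/well, pin-dosed with compounds and incubated 16 h. Luciferase reagent was then added, and end-point luminescence was read after 10 min at room temperature.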
D1 potentiator: potentiators of human D1 dopamine receptor; P21728; HEK293 TREx D1 cells, calcium flux, dopamine EC20 potentiation; potentiation, % at 10 µM; 360,000 compounds, 0.036% hits; AID 504651; in the data active = potentiation above about 30%
TRHR ag: TRH receptor (human) agonism | activation, % at 2 µM | TRHR cells, calcium flux fluo-8, FDSS agonist mode | 360,000 compounds, 0.18% hits | P34981
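TRHR-expressing cells loaded with fluo-8 calcium dye; 23 nL library compound pin-transferred, kinetic FDSS fluorescence (Ex 480/Em 530) recorded about 180 s for agonist-induced calcium release, before a 10 nM TRH EC20 addition for potentiator mode.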
A number is an active result; n = inactive; u = inconclusive; x = no result given. Rule as the data show it, unless noted: active = activation above about 30%; inactive = the rest.

SMILES | D1 antag | TRHR PAM | D1 agonist | Glioma ERSR ind | D1 potentiator | TRHR ag
O=C1NC(=S)N/C1=C/c1cc([N+](=O)[O-])ccc1N1CCOCC1 | n | n | n | n | n | n
CC(=O)N(Nc1ccccc1)c1ccccc1 | -52 | n | n | n | n | n
O=C(CC1CCCCC1)Nc1ccc(-c2ccc3nncn3n2)cc1 | n | n | n | n | n | n
COc1cccc(/C=N/NC(=O)CC(=O)NCCc2ccccc2)c1OC | n | 33 | n | n | n | n
S=C(NCCc1ccccc1)N1CCC2CC1c1c(Cl)cccc12 (configuration not stated) | x | x | x | n | x | x
C/C=C(/C)C(=O)O[C@@H]1c2cc3c(c(OC)c2-c2c(cc(OC)c(OC)c2OC)[C@@H](OC(C)=O)[C@@H](C)[C@H]1C)OCO3 | -62.1 | n | n | n | n | n
COc1cccc(CNS(=O)(=O)c2ccc3c(c2)N(C(C)=O)CCO3)c1 | -90 | n | n | n | n | n
CC1CC(C)CN(C(=O)C2CC(=O)N(c3ccc4c(c3)OCCO4)C2)C1 (configuration not stated) | n | n | n | n | n | n
O=S(=O)(c1ccc(NC(=S)N2CCN(c3ccccc3F)CC2)cc1)N1CCOCC1 | -31 | n | n | n | n | n
C/C(=N\Nc1cc(C)nc(-c2ccccc2O)n1)c1ccccc1 | n | n | n | n | n | n
COc1ccc(C(=O)NNC2=CC(=O)CC(C)(C)C2)cc1 | n | n | n | n | n | n
O=C(NC1CCCCC1)C1CCCN(S(=O)(=O)c2cccc3cccnc23)C1 (configuration not stated) | -30 | n | n | n | n | n
COc1cc(/C=C2\SC(=O)N(CC(=O)Nc3ccccc3F)C2=O)cc(Cl)c1O | n | n | 130 | n | n | 101
Clc1ccccc1CSc1nnc(Cn2cnc3ccccc32)n1-c1ccccc1 | -82 | n | n | n | n | n
O=C(N/N=C/c1sc(=O)[nH]c1-[n+]1ccc2ccccc2c1)c1ccccc1[O-] | n | n | 33.8 | u | n | n
CC(C)(c1ccccc1)c1ccc(OCC(O)CNC2CCN(Cc3ccccc3)CC2)cc1 (configuration not stated) | n | n | 67 | n | n | n
CCOC(=O)CCCCNCc1ccccc1 | n | 30 | n | n | n | n
Cc1nc2ncnn2c(C)c1CCC(=O)O | -37.5 | n | n | n | n | n
O=S(=O)(NCCCN1CCN(c2ccccc2F)CC1)c1cccc2cccnc12 | -73 | n | n | n | n | n
CCSC1=C(C#N)C(c2ccc(F)cc2)CC(=O)N1 (configuration not stated) | -32 | n | n | n | n | n
CN=C(Nc1ccc(C(=O)OC)s1)c1ccccc1 | n | n | n | n | n | n
O=S(=O)(c1cccc(F)c1)N1CCc2sccc2C1c1ccc(OC(F)(F)F)cc1 (configuration not stated) | -41 | n | n | n | n | n
COc1cccc2c(=O)c3c(cnn3C)n(C)c12 | n | n | n | n | n | n
CCN(CC)S(=O)(=O)c1cccc(-c2nnc(SCCOc3ccccc3)o2)c1 | n | n | n | n | n | n
COc1ccc(NC(=O)Nc2cc(C)ccc2OC)cc1 | -32 | n | n | n | n | n
SMILES | D1 antag | TRHR PAM | D1 agonist | Glioma ERSR ind | D1 potentiator | TRHR ag
Cc1ccc(C(=O)N/N=C\c2c(C)nn(-c3ccccc3)c2Cl)cn1 | n | n | n | n | n | n
O=S(=O)(c1ccc(Cl)cc1)N1CCN(C(=S)Nc2ccc(F)c(Cl)c2)CC1 | -37 | n | n | n | n | n
COC(=O)c1cc(NC(=O)Nc2cc(OC)ccc2OC)cc(C(=O)OC)c1 | n | n | n | n | n | n
C=CCNC(=O)C1CCN(c2cnccn2)CC1 | n | n | n | n | n | n
O=C(CSc1ccc(Cl)cc1)Nc1ccc(NC(=O)c2ccco2)cc1 | n | n | n | n | n | n
Cc1cc(C)n(-c2nc3ccccc3nc2N2CCN(C(=O)c3ccc(Cl)cc3)CC2)n1 | n | 30 | n | n | n | n
Cc1ccc(-n2c(C)cc(/C=c3/sc4nc5ccccc5n4c3=O)c2C)cc1 | n | n | n | n | n | n
CCCOc1ccccc1N/C(=N/c1nc(C)cc(C)n1)NC(=O)Nc1ccc(Cl)cc1 | -50.0 | n | n | n | n | n
Cn1nc(-c2ccc(OCC(=O)Nc3ccc(Cl)cc3)cc2)c2ccccc2c1=O | n | 35 | n | n | n | n
O=C(c1ccccc1)c1ccc(OCCCCN2CCCCC2)cc1 | n | n | n | n | n | n
CCN1CCN(c2cc(C)c3cc(NC(=O)c4cccnc4Cl)ccc3n2)CC1 | n | n | n | n | n | n
COc1ccc(C2Nc3ccccc3C(=O)N2NS(C)(=O)=O)cc1 (configuration not stated) | n | n | n | n | n | n
O=C(NCc1ccc(C(F)(F)F)cc1)C1CC(c2ccccc2C(F)(F)F)=NO1 (configuration not stated) | n | n | n | n | n | n
O=C(Cc1cccs1)Nc1cc(S(=O)(=O)N2CCCCC2)ccc1Cl | n | n | n | n | n | n
Cc1ccccc1NC(=S)NC(NC(=O)C(C)(C)C)C(Cl)(Cl)Cl (configuration not stated) | n | n | n | n | n | n
Cc1ccc2sc(N(Cc3cccnc3)C(=O)CCS(=O)(=O)c3ccccc3)nc2c1C | x | n | 31 | n | n | n
CCOC(=O)c1ccc(NC(=S)Nc2cccc(N)n2)cc1 | -34 | n | n | n | n | n
Cn1c(SCC(=O)Nc2ccccc2)nnc1C(F)(F)F | n | n | n | n | n | n
CCOC(=O)C1C(=O)CC(C)(O)C(C(=O)OCC)C1c1ccc(Br)cc1 (configuration not stated) | -30 | n | n | n | n | n
COC(=O)c1nc(NC(=O)C(C)(C)C)n[nH]1 | -42 | n | n | n | n | n
Cc1cc(-c2nnc(SCCC(=O)Nc3ccccc3)o2)no1 | n | n | n | n | n | n
O=C(c1ccccc1)c1ccc2c(c1)OCCCO2 | -40 | n | n | n | n | n
Cc1cc(OCc2cc(C(=O)NCc3csc(C(C)C)n3)no2)cc(C)c1Cl | -41 | n | 71 | n | n | n
O=C(c1ccccc1)c1ccc2c(c1)OCCOCCOCCO2 | n | n | n | n | n | n
CC(=O)Nc1ccc(S(=O)(=O)Oc2ccc(/C=N/NC(=O)c3ccc(Cl)cc3)cc2)cc1 | n | n | n | n | n | n
COc1ccc(CNC(=O)c2c(Nc3ccc(OC)cc3OC)sc(C(=O)c3ccc(Cl)cc3)c2N)cc1 | n | n | n | u | n | n
